11 compounds from the supplement of paper PMC13380429 can be followed below.

The test system of this test is Vero E6 infected with SARS-CoV-2. As to the kind of experiment: SARS-CoV-2 infection rate relative to infected DMSO; higher = more infection, active = 60 or less. The settings on record: 24 h.
Turning to `CN(C)CC/C=C1\c2ccccc2CSc2ccccc21` [dosulepin] (10 µM), the SARS-CoV-2 infection rate is 99.5% (inactive).
As for `O=c1[nH]cnc2c1cnn2[C@@H]1O[C@H](CO)[C@@H](O)[C@H]1O` [allopurinol-riboside] (10 µM), the figure is 109% (inactive); as for `CC(C)(F)C[C@H](N[C@@H](c1ccc(-c2ccc(S(C)(=O)=O)cc2)cc1)C(F)(F)F)C(=O)NC1(C#N)CC1` [odanacatib] (10 µM), 96.5% (inactive).
For the compound `CS(=O)(=O)CCNCc1ccc(-c2ccc3ncnc(Nc4ccc(OCc5cccc(F)c5)c(Cl)c4)c3c2)o1` [lapatinib] (10 µM), the SARS-CoV-2 infection rate is 111% (inactive).
In the case of `COC(=O)N1CC[C@@H]2[C@H]1CCC[C@@]2(O)C#Cc1cccc(C)c1` [mavoglurant] (10 µM), the SARS-CoV-2 infection rate was 112% (inactive).
In the case of `C[C@@H](O)[C@H](N)C(=O)N1CCC[C@H]1C(=O)N1CCC[C@H]1C(=O)N[C@H](C(N)=O)[C@@H](C)O` [rapastinel] (10 µM), the SARS-CoV-2 infection rate was 94% (inactive).
For `O=C1NC(=O)c2c1c1c3ccccc3n3c1c1c2c2ccccc2n1C1CCC3O1` (10 µM), the SARS-CoV-2 infection rate is 108% (inactive).
On to `Cn1cc(-c2ccc3nnc(Sc4ccc5ncccc5c4)n3n2)cn1` (10 µM), for which the SARS-CoV-2 infection rate was 87% (inactive).
To `C[C@@H]1CC[C@H]2[C@@H](C)C(=O)O[C@@H]3O[C@@]4(C)CC[C@@H]1[C@]32OO4` [artemisinin] (10 µM) belongs 106% (inactive); to `COC(=O)Nc1ccc2[nH]cc(CCNC(C)=O)c2c1` (10 µM), 108% (inactive); to `CC(C)(C)n1nc(-c2cccc3ccccc23)c2c(N)ncnc21` [1-naphthyl-PP1] (0.833333 µM), 96.5% (inactive).
